Data: publication PMC7862700, “An all-to-all approach to the identification of sequence-specific readers for epigenetic DNA modifications on cytosine”

Tests used:
Experiment in all cases: DAPPL (digital affinity profiling via proximity ligation, sequencing); 10 mM Tris-HCl pH 7.5, 50 mM NaCl, 1 mM DTT, 4% glycerol, room temperature, 30 min; GST-TFs on glutathione beads, 16-mer random dsDNA library, 0.1% formaldehyde crosslink after washing; high values mean tight binding
Conditions in all cases: protein: recombinant; tags: N-terminal GST; dsDNA, one strand shown
FEV = molecular target: T1, FEV (Homo sapiens, UniProt Q99581 1-238)
T1 sequence: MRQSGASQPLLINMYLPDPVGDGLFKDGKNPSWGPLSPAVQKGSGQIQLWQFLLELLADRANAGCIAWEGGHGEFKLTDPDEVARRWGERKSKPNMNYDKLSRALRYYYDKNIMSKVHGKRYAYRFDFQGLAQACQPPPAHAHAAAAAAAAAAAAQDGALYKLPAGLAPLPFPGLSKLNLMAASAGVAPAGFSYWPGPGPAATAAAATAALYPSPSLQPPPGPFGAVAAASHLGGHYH
Procedure, shortened: (§1)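 Yeast served to express human transcription factors as GST fusions, which were then captured on glutathione beads and labelled with DNA barcodes. Pooled with a tag-only sample, they were incubated with 200 nmole of a 16-mer random double-stranded DNA library for 30 min at room temperature in Tris/NaCl/DTT/glycerol buffer, washed, crosslinked with 0.1% formaldehyde, ligated by proximity, amplified by PCR and sequenced. Dividing each hexamer's read frequency for a factor by its frequency for the tag-only sample gives the binding signal.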

ETV5 = ETV5 (Homo sapiens, UniProt P41161 1-510)
Procedure, shortened: as §1

SPIC = molecular target: T2, SPIC (Homo sapiens, UniProt Q8N5J4 1-248)
T2 sequence: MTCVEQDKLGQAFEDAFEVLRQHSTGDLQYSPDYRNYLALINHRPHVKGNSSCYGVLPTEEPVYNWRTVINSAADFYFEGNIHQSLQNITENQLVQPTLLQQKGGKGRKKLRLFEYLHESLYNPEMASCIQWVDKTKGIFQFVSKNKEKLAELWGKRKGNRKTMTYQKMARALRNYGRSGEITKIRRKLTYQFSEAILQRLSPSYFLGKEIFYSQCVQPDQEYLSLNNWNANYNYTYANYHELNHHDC
Procedure, shortened: as §1

ELF4 = ELF4 (Homo sapiens, UniProt Q99607 1-663)
Procedure, shortened: as §1

ELK4 = molecular target: T3, ELK4 (Homo sapiens, UniProt P28324-2 1-405)
T3 sequence: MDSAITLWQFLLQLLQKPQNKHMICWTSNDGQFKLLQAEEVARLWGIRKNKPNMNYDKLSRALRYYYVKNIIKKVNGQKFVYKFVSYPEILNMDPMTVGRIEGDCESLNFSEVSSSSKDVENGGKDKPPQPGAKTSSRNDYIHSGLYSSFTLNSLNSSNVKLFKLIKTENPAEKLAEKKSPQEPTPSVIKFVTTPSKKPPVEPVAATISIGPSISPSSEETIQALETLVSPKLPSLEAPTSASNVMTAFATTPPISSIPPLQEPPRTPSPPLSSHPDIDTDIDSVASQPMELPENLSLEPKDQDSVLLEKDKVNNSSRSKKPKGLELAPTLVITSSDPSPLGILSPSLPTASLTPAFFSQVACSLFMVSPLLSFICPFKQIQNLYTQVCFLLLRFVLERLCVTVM
Procedure, shortened: as §1

ETV2 = molecular target: T4, ETV2 (Homo sapiens, UniProt O00321 1-342)
T4 sequence: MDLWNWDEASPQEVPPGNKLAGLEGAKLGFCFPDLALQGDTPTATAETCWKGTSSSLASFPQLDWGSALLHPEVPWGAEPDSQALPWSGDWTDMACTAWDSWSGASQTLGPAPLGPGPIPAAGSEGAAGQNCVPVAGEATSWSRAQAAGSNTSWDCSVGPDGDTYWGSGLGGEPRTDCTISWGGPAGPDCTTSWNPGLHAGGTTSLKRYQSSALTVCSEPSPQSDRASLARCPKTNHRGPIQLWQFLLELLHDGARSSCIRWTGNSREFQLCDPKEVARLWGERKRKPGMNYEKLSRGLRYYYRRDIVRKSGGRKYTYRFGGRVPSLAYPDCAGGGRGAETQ
Procedure, shortened: as §1

ELF3 = molecular target: T5, ELF3 (Homo sapiens, UniProt P78545 1-371)
T5 sequence: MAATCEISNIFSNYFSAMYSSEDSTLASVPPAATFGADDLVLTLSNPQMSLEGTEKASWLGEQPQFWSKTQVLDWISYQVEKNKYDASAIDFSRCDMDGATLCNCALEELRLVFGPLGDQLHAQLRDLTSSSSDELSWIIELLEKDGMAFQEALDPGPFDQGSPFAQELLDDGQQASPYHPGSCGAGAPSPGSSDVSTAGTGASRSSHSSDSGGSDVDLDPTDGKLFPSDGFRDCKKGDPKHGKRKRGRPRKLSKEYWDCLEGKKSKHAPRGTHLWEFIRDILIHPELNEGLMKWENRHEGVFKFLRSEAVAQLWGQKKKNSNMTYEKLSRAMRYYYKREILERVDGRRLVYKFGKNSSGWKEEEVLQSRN
Procedure, shortened: as §1

ETV1 = ETV1 (Homo sapiens, UniProt P50549 1-477)
Procedure, shortened: as §1

ERF = molecular target: T6, ERF (Homo sapiens, UniProt P50548 1-548)
T6 sequence: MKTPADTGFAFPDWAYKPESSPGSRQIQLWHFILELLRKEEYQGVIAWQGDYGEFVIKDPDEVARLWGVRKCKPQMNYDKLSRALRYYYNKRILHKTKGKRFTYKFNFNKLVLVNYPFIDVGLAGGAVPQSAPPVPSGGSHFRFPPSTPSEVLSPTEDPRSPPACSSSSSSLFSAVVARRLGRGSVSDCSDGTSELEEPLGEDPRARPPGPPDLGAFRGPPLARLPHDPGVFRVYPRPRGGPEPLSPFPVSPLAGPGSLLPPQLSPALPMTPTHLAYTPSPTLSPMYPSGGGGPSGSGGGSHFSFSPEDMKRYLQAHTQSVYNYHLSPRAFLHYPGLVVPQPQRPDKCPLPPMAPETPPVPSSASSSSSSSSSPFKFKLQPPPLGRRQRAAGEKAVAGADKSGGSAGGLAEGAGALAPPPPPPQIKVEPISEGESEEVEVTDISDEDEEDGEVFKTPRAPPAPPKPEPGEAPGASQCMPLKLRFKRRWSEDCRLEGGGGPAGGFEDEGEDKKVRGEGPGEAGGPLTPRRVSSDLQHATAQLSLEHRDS
Procedure, shortened: as §1

ETV3L = molecular target: T7, ETV3L (Homo sapiens, UniProt Q6ZN32 1-361)
T7 sequence: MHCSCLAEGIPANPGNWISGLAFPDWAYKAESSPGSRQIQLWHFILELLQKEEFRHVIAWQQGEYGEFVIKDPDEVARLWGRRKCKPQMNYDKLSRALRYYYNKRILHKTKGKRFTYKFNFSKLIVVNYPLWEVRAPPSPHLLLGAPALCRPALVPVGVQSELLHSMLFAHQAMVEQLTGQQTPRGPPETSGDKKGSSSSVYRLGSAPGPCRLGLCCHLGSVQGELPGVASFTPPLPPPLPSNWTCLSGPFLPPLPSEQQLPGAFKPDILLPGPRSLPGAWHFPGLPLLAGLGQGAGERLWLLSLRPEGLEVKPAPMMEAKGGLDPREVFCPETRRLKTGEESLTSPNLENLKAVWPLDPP
Procedure, shortened: as §1

ETS2 = molecular target: T8, ETS2 (Homo sapiens, UniProt P15036 1-469)
T8 sequence: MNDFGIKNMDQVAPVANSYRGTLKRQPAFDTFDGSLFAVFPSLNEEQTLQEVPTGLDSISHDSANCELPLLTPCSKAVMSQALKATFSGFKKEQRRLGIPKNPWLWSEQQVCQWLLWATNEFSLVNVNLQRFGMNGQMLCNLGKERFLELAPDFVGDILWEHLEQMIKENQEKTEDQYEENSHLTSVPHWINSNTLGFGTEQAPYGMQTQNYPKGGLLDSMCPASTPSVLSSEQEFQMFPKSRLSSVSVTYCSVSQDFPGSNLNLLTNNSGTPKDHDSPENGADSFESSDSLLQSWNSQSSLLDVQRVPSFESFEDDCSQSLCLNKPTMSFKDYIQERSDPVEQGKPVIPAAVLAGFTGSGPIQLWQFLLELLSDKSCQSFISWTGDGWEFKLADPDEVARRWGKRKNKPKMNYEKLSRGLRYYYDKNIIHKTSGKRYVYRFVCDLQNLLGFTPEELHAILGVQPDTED
Procedure, shortened: as §1

SPDEF = molecular target: T9, SPDEF (Homo sapiens, UniProt O95238 1-335)
T9 sequence: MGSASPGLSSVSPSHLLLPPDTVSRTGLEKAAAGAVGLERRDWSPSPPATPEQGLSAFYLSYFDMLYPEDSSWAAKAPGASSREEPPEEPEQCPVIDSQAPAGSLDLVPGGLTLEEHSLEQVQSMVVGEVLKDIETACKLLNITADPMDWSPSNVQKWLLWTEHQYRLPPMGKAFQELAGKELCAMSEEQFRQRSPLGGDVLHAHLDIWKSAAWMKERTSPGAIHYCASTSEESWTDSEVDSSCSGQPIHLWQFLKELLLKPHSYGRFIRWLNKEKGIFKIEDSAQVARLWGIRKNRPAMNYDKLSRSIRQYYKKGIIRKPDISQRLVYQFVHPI
Procedure, shortened: as §1

ETV7 = molecular target: T10, ETV7 (Homo sapiens, UniProt Q9Y603 1-341)
T10 sequence: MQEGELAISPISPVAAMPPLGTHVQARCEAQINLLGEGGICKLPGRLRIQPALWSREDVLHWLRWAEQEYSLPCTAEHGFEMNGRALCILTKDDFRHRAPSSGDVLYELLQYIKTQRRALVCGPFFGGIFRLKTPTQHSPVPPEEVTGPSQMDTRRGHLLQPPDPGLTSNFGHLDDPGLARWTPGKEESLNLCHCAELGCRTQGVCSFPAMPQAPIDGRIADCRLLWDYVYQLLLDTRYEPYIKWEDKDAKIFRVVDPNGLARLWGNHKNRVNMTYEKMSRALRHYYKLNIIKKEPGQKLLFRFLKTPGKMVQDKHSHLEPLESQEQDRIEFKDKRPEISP
Procedure, shortened: as §1

ELF5 = molecular target: T11, ELF5 (Homo sapiens, UniProt Q9UKW6-2 1-255)
T11 sequence: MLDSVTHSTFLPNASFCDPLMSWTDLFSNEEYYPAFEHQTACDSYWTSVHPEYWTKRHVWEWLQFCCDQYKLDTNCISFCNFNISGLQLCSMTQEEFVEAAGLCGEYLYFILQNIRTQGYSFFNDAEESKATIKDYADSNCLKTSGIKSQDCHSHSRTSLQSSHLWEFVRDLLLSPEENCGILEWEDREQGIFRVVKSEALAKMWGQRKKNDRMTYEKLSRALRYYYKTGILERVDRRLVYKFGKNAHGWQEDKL
Procedure, shortened: as §1

ETV3 = molecular target: T12, ETV3 (Homo sapiens, UniProt P41162-2 1-143)
T12 sequence: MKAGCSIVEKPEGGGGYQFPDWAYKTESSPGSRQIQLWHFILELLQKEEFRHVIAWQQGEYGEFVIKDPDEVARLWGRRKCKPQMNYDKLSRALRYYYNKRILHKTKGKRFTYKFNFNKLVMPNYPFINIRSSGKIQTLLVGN
Procedure, shortened: as §1

ETV6 = ETV6 (Homo sapiens, UniProt P41212 1-452)
Procedure, shortened: as §1

Chain of ETV5 (P41161 whole entry): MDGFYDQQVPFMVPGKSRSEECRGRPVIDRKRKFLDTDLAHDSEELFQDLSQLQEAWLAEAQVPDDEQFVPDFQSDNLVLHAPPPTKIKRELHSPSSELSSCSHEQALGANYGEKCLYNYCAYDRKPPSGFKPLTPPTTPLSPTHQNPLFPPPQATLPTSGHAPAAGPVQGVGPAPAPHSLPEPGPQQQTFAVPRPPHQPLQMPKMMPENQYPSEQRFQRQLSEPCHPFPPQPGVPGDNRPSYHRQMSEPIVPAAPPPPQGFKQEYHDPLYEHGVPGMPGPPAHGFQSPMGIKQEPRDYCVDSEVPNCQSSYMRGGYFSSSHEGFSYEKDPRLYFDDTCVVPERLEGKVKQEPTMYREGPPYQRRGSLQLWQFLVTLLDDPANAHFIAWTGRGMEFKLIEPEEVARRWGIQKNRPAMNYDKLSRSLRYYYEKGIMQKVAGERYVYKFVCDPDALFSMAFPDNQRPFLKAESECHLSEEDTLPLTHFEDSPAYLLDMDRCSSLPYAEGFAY
Chain of ETV1 (P50549 whole entry): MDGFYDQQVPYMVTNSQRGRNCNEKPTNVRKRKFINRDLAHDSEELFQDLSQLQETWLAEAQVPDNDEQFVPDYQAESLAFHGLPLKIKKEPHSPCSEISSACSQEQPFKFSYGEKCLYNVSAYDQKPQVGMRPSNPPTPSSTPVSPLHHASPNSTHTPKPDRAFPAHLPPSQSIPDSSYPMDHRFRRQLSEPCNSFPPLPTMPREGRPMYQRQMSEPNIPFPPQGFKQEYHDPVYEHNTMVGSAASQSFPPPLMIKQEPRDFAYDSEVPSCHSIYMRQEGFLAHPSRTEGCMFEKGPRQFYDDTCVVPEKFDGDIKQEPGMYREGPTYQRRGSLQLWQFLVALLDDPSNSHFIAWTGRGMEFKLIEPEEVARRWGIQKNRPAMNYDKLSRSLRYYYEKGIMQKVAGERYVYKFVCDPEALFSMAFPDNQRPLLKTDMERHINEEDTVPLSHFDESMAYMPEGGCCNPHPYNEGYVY
Chain of ELF4 (Q99607 whole entry): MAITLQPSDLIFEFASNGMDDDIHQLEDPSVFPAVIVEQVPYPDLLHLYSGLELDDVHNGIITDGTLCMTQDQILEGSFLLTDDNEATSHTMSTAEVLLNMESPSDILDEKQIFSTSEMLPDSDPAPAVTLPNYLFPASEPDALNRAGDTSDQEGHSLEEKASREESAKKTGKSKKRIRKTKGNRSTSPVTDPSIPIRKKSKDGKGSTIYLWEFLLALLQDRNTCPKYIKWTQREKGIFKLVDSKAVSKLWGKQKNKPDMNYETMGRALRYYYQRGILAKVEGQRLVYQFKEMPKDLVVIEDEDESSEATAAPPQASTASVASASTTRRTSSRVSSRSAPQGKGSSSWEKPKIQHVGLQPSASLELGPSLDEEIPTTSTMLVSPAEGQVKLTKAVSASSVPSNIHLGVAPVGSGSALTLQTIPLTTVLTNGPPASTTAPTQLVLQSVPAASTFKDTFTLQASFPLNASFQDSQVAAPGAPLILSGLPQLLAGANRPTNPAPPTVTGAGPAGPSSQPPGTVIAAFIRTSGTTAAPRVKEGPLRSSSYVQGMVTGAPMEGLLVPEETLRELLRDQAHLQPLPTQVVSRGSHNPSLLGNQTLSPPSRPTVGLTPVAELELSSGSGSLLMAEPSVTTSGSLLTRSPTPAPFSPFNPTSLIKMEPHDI
Chain of ETV6 (P41212 whole entry): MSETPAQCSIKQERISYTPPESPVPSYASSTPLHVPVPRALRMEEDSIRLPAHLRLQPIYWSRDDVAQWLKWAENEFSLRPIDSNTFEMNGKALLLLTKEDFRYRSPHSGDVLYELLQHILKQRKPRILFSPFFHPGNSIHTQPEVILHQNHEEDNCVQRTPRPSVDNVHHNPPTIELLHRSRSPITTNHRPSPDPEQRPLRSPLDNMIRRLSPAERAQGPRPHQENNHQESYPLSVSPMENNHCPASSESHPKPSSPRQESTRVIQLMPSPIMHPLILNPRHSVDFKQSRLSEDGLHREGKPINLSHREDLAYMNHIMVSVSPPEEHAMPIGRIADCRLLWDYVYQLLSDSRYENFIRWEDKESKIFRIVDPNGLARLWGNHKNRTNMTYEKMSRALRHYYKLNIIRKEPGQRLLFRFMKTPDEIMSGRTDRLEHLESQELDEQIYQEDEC

Sequence	binding signal (FEV)	binding signal (ETV5)	binding signal (SPIC)	binding signal (ELF4)	binding signal (ELK4)	binding signal (ETV2)	binding signal (ELF3)	binding signal (ETV1)	binding signal (ERF)	binding signal (ETV3L)	binding signal (ETS2)	binding signal (SPDEF)	binding signal (ETV7)	binding signal (ELF5)	binding signal (ETV3)	binding signal (ETV6)
CGTCAA	1.08 fold enrichment (6-mer frequency, TF over GST control)	1.08 fold enrichment (6-mer frequency, TF over GST control)	1.19 fold enrichment (6-mer frequency, TF over GST control)	1.15 fold enrichment (6-mer frequency, TF over GST control)	1.12 fold enrichment (6-mer frequency, TF over GST control)	1.2 fold enrichment (6-mer frequency, TF over GST control)	1.2 fold enrichment (6-mer frequency, TF over GST control)	1.12 fold enrichment (6-mer frequency, TF over GST control)	1.13 fold enrichment (6-mer frequency, TF over GST control)	1.09 fold enrichment (6-mer frequency, TF over GST control)	1.16 fold enrichment (6-mer frequency, TF over GST control)	1.15 fold enrichment (6-mer frequency, TF over GST control)	1.09 fold enrichment (6-mer frequency, TF over GST control)	1.08 fold enrichment (6-mer frequency, TF over GST control)	1.06 fold enrichment (6-mer frequency, TF over GST control)	1.15 fold enrichment (6-mer frequency, TF over GST control)
CACATC	1.71 fold enrichment (6-mer frequency, TF over GST control)	1.5 fold enrichment (6-mer frequency, TF over GST control)	1.31 fold enrichment (6-mer frequency, TF over GST control)	1.36 fold enrichment (6-mer frequency, TF over GST control)	1.45 fold enrichment (6-mer frequency, TF over GST control)	1.44 fold enrichment (6-mer frequency, TF over GST control)	1.34 fold enrichment (6-mer frequency, TF over GST control)	1.38 fold enrichment (6-mer frequency, TF over GST control)	1.39 fold enrichment (6-mer frequency, TF over GST control)	1.41 fold enrichment (6-mer frequency, TF over GST control)	1.38 fold enrichment (6-mer frequency, TF over GST control)	2.09 fold enrichment (6-mer frequency, TF over GST control)	1.38 fold enrichment (6-mer frequency, TF over GST control)	1.42 fold enrichment (6-mer frequency, TF over GST control)	1.49 fold enrichment (6-mer frequency, TF over GST control)	1.5 fold enrichment (6-mer frequency, TF over GST control)
GATGCG	1.15 fold enrichment (6-mer frequency, TF over GST control)	1.14 fold enrichment (6-mer frequency, TF over GST control)	1.24 fold enrichment (6-mer frequency, TF over GST control)	1.14 fold enrichment (6-mer frequency, TF over GST control)	1.32 fold enrichment (6-mer frequency, TF over GST control)	1.16 fold enrichment (6-mer frequency, TF over GST control)	1.11 fold enrichment (6-mer frequency, TF over GST control)	1.06 fold enrichment (6-mer frequency, TF over GST control)	1.17 fold enrichment (6-mer frequency, TF over GST control)	1.25 fold enrichment (6-mer frequency, TF over GST control)	1.2 fold enrichment (6-mer frequency, TF over GST control)	1.25 fold enrichment (6-mer frequency, TF over GST control)	1.22 fold enrichment (6-mer frequency, TF over GST control)	1.1 fold enrichment (6-mer frequency, TF over GST control)	1.23 fold enrichment (6-mer frequency, TF over GST control)	1.12 fold enrichment (6-mer frequency, TF over GST control)
